“And” between values parts separate entries of the source, which are not always exact repeats. Equal entries are not always repeated. Values without a mark were called inactive. Records with an inconclusive call do not appear. The source made the active and inactive calls. Unless noted, calls follow the shape of the dose curve; as a rule, active = well fitted curve in the direction sought with a large enough effect in the repeat runs; inconclusive = weak or mixed curves; inactive = flat fitted curve, though single readings scatter.

Experimental findings from PubChem BioAssay (Tox21) are described below.

A short description of test [1]: qHTS assay to test for compound auto fluorescence at 535 nm (green) in HEK293 cells (AID 720680). (Quantitative high-throughput screening tests each substance at several concentrations.)
Test [2] in a line: qHTS assay to test for compound auto fluorescence at 460 nm (blue) in HEK293 cell free culture (AID 720681). Also: potency is read from the fitted curve at half-maximal effect. The essentials:
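Blue fluorescence (Ex 405/Em 460 nm, triamterene-equivalent) was read immediately after pin transfer of compound or DMSO into medium (DMEM, 10% FBS) without cells.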

Test [3] is described as follows: qHTS assay to test for compound auto fluorescence at 535 nm (green) in HEK293 cell free culture (AID 720682). A digest of the protocol: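 Intrinsic compound fluorescence is measured in culture medium containing 10% FBS, with excitation at 485 nm and detection at 535 nm, referenced to fluorescein.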
Test [4] can be described thus: qHTS assay to test for compound auto fluorescence at 590 nm (red) in HEK293 cell free culture (AID 720683). A digest of the protocol: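 Red-channel autofluorescence of compounds in culture medium (DMEM, 10% FBS), no cells, measured at 540/590 nm. Rose Bengal sodium is the reference fluorophore for equivalence.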
Test [5] can be described thus: qHTS assay to test for compound auto fluorescence at 590 nm (red) in HepG2 cell free culture (AID 720684). A digest of the protocol: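 Cell-free; medium MEM + 10% FBS; compound or DMSO added by pintool; read Ex 540/Em 590 nm; Rose Bengal sodium as red reference fluorophore.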
Test [6] is described as follows: qHTS assay to test for compound auto fluorescence at 460 nm (blue) in HepG2 cell free culture (AID 720685). Also: potency is read from the fitted curve at half-maximal effect. The essentials:
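Cell-free plates of MEM plus 10% FBS received 23 nL compound or DMSO vehicle; blue-channel (405/460 nm) intensity scored against triamterene as reference fluorophore.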

The nature of test [7]: qHTS assay to test for compound auto fluorescence at 535 nm (green) in HepG2 cell free culture (AID 720686).
Test [8] can be described thus: qHTS assay to test for compound auto fluorescence at 460 nm (blue) in HepG2 cells (AID 720687). Also: potency is read from the fitted curve at half-maximal effect. A digest of the protocol: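 Blue-channel autofluorescence (Ex/Em 405/460 nm, triamterene-equivalent) was measured after 1 hr compound exposure at 37 C, 5% CO2. Cells were HepG2, plated overnight at 37 C in MEM plus 10% FBS.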
In test [9] the target is Glucocorticoid receptor (Homo sapiens) (UniProt P04150). In words: qHTS assay to identify small molecule agonists of the glucocorticoid receptor (GR) signaling pathway (AID 720691; active = well fitted activation curve with a large enough effect in the signal ratio in the repeat runs, not every such curve was filed as active; the % refers to the signal ratio). A digest of the protocol:
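Steps: seed GR-bla HeLa cells, incubate 4 h at 37 C/5% CO2; pin-transfer DMSO-dissolved compounds; incubate 18 h at 37 C; add LiveBLAzer B/G FRET substrate; after 2 h at room temperature, measure fluorescence.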

Test [10] has the same target. In words: qHTS assay to identify small molecule antagonists of the glucocorticoid receptor (GR) signaling pathway (AID 720692; active = well fitted inhibition curve with a large enough effect in the signal ratio in the repeat runs, not every such curve was filed as active; the % refers to the signal ratio). A digest of the protocol:
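Antagonism was scored as loss of dexamethasone-driven (5 nM final) reporter signal in HeLa cells bearing a glucocorticoid response element–beta-lactamase construct, after 18 h compound exposure at 37 C and 2 h FRET substrate loading.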
Tags tell the direction and shape of the fitted curve or compound fluorescence and quenching.

Sequence of Glucocorticoid receptor (Homo sapiens) (P04150 whole entry, looked up): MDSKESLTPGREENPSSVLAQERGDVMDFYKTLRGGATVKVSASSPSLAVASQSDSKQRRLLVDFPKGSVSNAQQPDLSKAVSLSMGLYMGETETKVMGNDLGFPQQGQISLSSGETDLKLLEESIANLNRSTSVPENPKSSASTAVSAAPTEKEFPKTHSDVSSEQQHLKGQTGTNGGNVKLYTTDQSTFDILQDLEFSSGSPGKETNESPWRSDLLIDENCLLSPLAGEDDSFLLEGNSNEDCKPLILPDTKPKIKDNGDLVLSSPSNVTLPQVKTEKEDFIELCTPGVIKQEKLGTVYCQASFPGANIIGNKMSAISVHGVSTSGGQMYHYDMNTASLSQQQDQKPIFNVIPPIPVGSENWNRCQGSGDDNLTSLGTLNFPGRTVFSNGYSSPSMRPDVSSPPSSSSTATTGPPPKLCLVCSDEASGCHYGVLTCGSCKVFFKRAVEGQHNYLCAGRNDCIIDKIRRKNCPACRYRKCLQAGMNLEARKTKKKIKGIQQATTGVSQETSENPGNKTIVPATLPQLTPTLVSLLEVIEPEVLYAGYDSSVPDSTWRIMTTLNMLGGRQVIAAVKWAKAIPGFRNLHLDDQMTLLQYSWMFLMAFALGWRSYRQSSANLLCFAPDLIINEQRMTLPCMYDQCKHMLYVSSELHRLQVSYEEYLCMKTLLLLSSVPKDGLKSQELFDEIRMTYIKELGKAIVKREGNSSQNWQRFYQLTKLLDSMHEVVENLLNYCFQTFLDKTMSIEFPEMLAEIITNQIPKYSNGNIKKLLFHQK

With `CC(=O)Nc1ccc(CC(=O)O)cc1`, the result in test [1], in [3], in test [4], in [5], in [7] and in test [9] was inactive. The Potency entry in test [2], in [6], in test [8] and in test [10] was “inactive” in each case.
Consider `OCC(CO)(CO)CO`, for which the compound was classed as inactive in test [1], in test [3], in test [4], in test [5] and in test [7]. Also, the Potency entry in test [2], in test [6] and in test [8] was “inactive” in each case.
As to `O=C(c1ccccc1)c1ccc(O)c(O)c1O`, the result in test [1], in test [3], in test [4], in [5], in test [7] and in test [9] was inactive. For the same compound, the Potency entry in test [2], in test [6], in test [8] and in [10] was “inactive” in each case.
Consider `CCCCCCCCC(=O)O`, for which the compound was classed as inactive in test [1], in [3], in test [4], in [5], in test [7] and in [9]. Besides, the Potency result in [2], in [6], in test [8] and in [10] was “inactive” each time.
As for `Cc1ccccc1C=O`, the outcome in test [1], in test [3], in [4], in [5], in test [7] and in test [9] was inactive. The Potency result in test [2], in [6], in [8] and in [10] was “inactive” throughout.
Consider `COc1ccc([C@@H]2CC(=O)c3c(O)cc(O[C@@H]4O[C@H](CO[C@@H]5O[C@@H](C)[C@H](O)[C@@H](O)[C@H]5O)[C@@H](O)[C@H](O)[C@H]4O)cc3O2)cc1OC`, for which the compound was called inactive in [1], in [3], in [4], in test [5] and in test [7]. The Potency result in test [2], in [6] and in [8] was “inactive” throughout.
With `CC(C)(C)NC[C@H](O)COc1nsnc1N1CCOCC1`, the call in test [1], in test [3], in test [4], in [5], in test [7] and in test [9] was inactive. Besides, the Potency result in test [2], in test [6], in [8] and in test [10] was “inactive” in each case.
With `Nc1nc(N)c2nc(-c3ccccc3)c(N)nc2n1`, the outcome in [1], in [3], in test [4], in [5] and in test [7] was inactive. Also, the Potency in test [2] was 12.6 µM (active) and 39.8 µM (active); in [6], 12.6 µM [fluorescent] (active) and 39.8 µM [fluorescent] (active); in [8] it was 12.6 µM [fluorescent] (active) and 39.8 µM [fluorescent] (active).
Regarding `CC(O)CNCC(C)O` (stereo unspecified), the call in [1], in [3], in test [4], in test [5] and in [7] was inactive. Further, the Potency entry in [2], in test [6] and in test [8] was “inactive” throughout.
Turning to `CC(=O)OC(C)(C)C1CC=C(C)CC1` (stereo unspecified), the result in test [1], in test [3], in [4], in [5] and in test [7] was inactive. Besides, the Potency entry in test [2], in [6] and in test [8] was “inactive” in each case.
With `CC(=O)CC(=O)N(C)C`, the outcome in test [1], in test [3], in test [4], in test [5], in [7] and in test [9] was inactive. Moreover, the Potency result in test [2], in test [6], in test [8] and in test [10] was “inactive” in each case.
`O=C1C(N(CO)C(=O)NCO)N(CO)C(=O)N1CO` (stereo unspecified): the compound was called inactive in test [1], in test [3], in [4], in [5] and in test [7]. For the same compound, the Potency result in [2], in test [6] and in [8] was “inactive” each time.
As for `O=C(O)C1=NN(c2ccc(S(=O)(=O)O)cc2)C(=O)C1`, the compound was classed as inactive in [1], in [3], in [4], in [5], in test [7] and in test [9]. Besides, the Potency result in test [2], in test [6], in test [8] and in test [10] was “inactive” in each case.
On to `O=C(Cl)c1ccc(C(=O)Cl)cc1`, for which the compound was called inactive in [1], in [3], in [4], in [5], in test [7] and in test [9]. In addition, the Potency entry in [2], in test [8] and in test [10] was “inactive” in each case.
With `CCCOCC(C)O` (stereo unspecified), the call in test [1], in [3], in [4], in [5] and in [7] was inactive. For the same compound, the Potency entry in [2] and in test [8] was “inactive” in each case.
Turning to `CC1(C)C(=O)N(Cl)C(=O)N1Cl`, the compound was classed as inactive in test [1], in test [3], in test [4], in test [5], in [7] and in test [9]. In addition, the Potency entry in test [2], in test [8] and in test [10] was “inactive” throughout.
As to `COc1ccc(N)c(OC)c1`, the call in [1], in [3], in test [4], in test [5], in [7] and in test [9] was inactive. Besides, the Potency result in [2], in [8] and in test [10] was “inactive” in each case.
Regarding `Clc1cccc(Cl)c1NC1=NCCN1`, the outcome in [1], in [3], in test [4], in test [5], in test [7] and in test [9] was inactive. The Potency result in test [2], in test [8] and in [10] was “inactive” in each case.
With `COc1c(Cl)ccc(Cl)c1C(=O)O`, the call in test [1], in [3], in test [4], in test [5] and in test [7] was inactive. Besides, the Potency result in [2] and in [8] was “inactive” each time.
In the case of `NC1CCCCC1N` (stereo unspecified), the result in test [1], in [3], in [4], in test [5], in [7] and in [9] was inactive. The Potency entry in [2], in [8] and in [10] was “inactive” each time.
Consider `C[n+]1ccn(CCO)c1`, for which the compound was classed as inactive in test [1], in test [3], in [4], in test [5], in [7] and in test [9]. Besides, the Potency entry in test [2], in [8] and in [10] was “inactive” in each case.
In the case of `NC(=O)NC(N)=O`, the compound was classed as inactive in test [1], in test [3], in test [4], in test [5] and in [7]. Besides, the Potency entry in test [2] and in test [8] was “inactive” throughout.
In the case of `Cc1cccc(C)c1[N+](=O)[O-]`, the call in test [1], in test [3], in [4], in test [5], in test [7] and in [9] was inactive. In addition, the Potency entry in [2] and in [8] was “inactive” throughout.
`CCCCC(=O)O`: the outcome in test [1], in test [3], in test [4], in test [5], in [7] and in test [9] was inactive. The Potency result in test [2], in [8] and in test [10] was “inactive” each time.
As for `CCc1cccc(CC)c1N`, the compound was called inactive in [1], in [3], in test [4], in [5], in [7] and in test [9]. Further, the Potency result in test [2], in [6], in test [8] and in test [10] was “inactive” throughout.
`COCN(COC)c1nc(N(COC)COC)nc(N(COC)COC)n1`: the call in [1], in test [3], in test [4], in test [5], in [7] and in test [9] was inactive. In addition, the Potency entry in test [2], in test [8] and in [10] was “inactive” each time.
On to `Brc1ccc(Oc2ccc(Br)cc2)cc1`, for which the result in test [1], in [3], in [4], in test [5], in test [7] and in test [9] was inactive. Besides, the Potency entry in test [2], in [6], in [8] and in test [10] was “inactive” each time.
In the case of `CC1(C)[C@@H](O[C@H]2O[C@H](C(=O)O)[C@@H](O)[C@H](O)[C@H]2O[C@@H]2O[C@H](C(=O)O)[C@@H](O)[C@H](O)[C@H]2O)CC[C@]2(C)[C@H]3C(=O)C=C4[C@@H]5C[C@@](C)(C(=O)O)CC[C@]5(C)CC[C@@]4(C)[C@]3(C)CC[C@@H]12`, the compound was classed as inactive in [1], in [3], in test [5] and in test [7]. For the same compound, the Potency result in test [2], in [6] and in [8] was “inactive” each time.
